An excerpt weighted towards active compounds, which were near 8.1% of everything screened.
PINK1 modulator: modulators of PINK1 expression; PINK1 immunofluorescence, high-content cytometry, 24 h; Potency, µM (series often up to 76.6 µM), inactives show at the highest dose activation (PINK1 increase), actives largely listed as activators; actives 0.2% (n = 410,000); AID 624263; active means well fitted activation curve with a large enough effect; inconclusive means small, poorly fitted or top-dose-only effect; cell line not stated here; further: % of control where 0% means no effect; nearly all actives have a fitted effect of over 65% in size
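PINK1 protein, normally rapidly degraded, was detected by immunofluorescence after 24 hour compound treatment of a stable cell line. Titration data (5 concentrations) came from laser-scanning cytometry, with CCCP-treated wells as controls.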
VP16 counter: inhibits Gal4-VP16 luciferase reporter, ROR gamma counter-screen | Drosophila S2 Gal4-VP16 UAS-luciferase, luminescence, 20 h | Potency, µM (top dose mostly 53.6 µM), for the others: at the top dose activity, negative = inhibition, usual class: inhibitors | actives 3.5% (n = 310,000) | AID 2546;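 further: Gal4-VP16 expression switched on by copper sulfate through the metallothionein promoter; on the % scale 0 is the no-effect control and ±100 the full control effect; nearly all actives have a fitted effect of over 50% in size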
Epigenetic derep: derepresses silenced GFP reporter in murine cells | AID 1865 | Potency, µM (series often up to 53.9 µM), for inactives: at the top dose GFP activation, usual class: activators | actives 0.2% (n = 280,000) | murine LDR cells, GFP reporter derepression, 30 h; further: % of control where 0% means no effect; nearly all actives have a fitted effect of over 60% in size
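GFP-positive cell count by laser-scanning cytometry (objects 20–120 um) after 30 h, 37 C compound exposure of murine LDR cells; reporter is CMV-GFP integrated at a silenced locus, inducible by HDAC or DNMT inhibitors.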
ClpP mod: qHTS Assay for Activators of ClpP; Potency, µM (doses to about 57.5 µM), inactives show at the top dose activity change, negative = active; AID 651965, 2013; actives 1.9% (n = 340,000); ATP-dependent Clp protease proteolytic subunit (Bacillus subtilis (strain 168)), P80244; purified B. subtilis ClpP, FRET peptide cleavage, 20 min; active means well fitted falling curve with a large enough effect; inconclusive means small, poorly fitted or top-dose-only effect; inactive means no such curve, though single readings can be large or run the other way; further: the source files actives as falling curves though it sought activators and does not explain the sign; nearly all actives have a fitted effect of over 65% in size
Target sequence (P80244 whole entry, looked up): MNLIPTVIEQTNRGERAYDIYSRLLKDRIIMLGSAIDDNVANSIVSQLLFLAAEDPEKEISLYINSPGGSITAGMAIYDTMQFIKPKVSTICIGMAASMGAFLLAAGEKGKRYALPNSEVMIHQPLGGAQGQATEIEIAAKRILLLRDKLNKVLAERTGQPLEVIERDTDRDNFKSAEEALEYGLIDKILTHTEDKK
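ClpP 10 microg/mL final, pH 8 Tris/KCl buffer with BSA, glycerol, Tween-20; compound pinned in; FRET-FV substrate; RT 20 min; Ex320/Em430; ΔFRET vs ADEP 5.8 microM, DMSO, no enzyme.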
Sfp PPTase inh: inhibitors of Bacillus subtilis Sfp phosphopantetheinyl transferase | actives 3.5% (n = 310,000) | Biochemical Sfp PPTase activity, qHTS | Potency, µM, without a hit: largest response in the series, negative = inhibition, most hits filed as inhibitors | AID 1490;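 further: the enzyme is Sfp with the accession as filed and its product quenches rhodamine fluorescence; 0% = enzyme reaction without inhibitor and -100% = no enzyme wells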
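Fluorescence-quenching assay with 15 nM Sfp, 5 uM rhodamine-CoA and 12.5 uM BHQ-2-labelled ybbR peptide in pH 7.6 Hepes/MgCl2 buffer. Enzyme was pre-incubated with compound for 15 min at room temperature. Rate was taken from the 30-min fluorescence change (525/598 nm).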
RORg inh: ROR gamma (mouse) transcription inhibition; P51450; Drosophila S2 Gal4-RORgamma UAS-luciferase reporter, 20 h; Potency, µM (top dose mostly 53.6 µM), for inactives: top-dose activity change, negative = inhibition, most hits filed as inhibitors; actives 5.4% (n = 310,000); further: on the % scale 0 is the no-effect control and ±100 the full control effect; nearly all actives have a fitted effect of over 60% in size
Target sequence (P51450 whole entry, looked up, the tested form may be a part): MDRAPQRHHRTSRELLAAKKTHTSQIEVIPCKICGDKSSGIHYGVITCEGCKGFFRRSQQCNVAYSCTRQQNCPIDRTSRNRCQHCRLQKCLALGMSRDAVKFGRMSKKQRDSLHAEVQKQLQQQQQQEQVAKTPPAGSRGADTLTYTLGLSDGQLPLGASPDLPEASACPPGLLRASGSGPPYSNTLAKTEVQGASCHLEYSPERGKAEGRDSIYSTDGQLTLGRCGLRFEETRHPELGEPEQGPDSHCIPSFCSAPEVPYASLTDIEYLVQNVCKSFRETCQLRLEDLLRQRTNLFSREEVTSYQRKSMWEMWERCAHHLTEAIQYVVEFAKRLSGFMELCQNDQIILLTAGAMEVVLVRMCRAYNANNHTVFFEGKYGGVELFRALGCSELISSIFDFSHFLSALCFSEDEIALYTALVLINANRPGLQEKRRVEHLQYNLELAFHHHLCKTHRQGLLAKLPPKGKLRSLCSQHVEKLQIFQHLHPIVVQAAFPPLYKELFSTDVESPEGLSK
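ROR gamma transcriptional activity was tracked as Gal4-UAS luciferase output in stably transfected Drosophila Schneider cells, with compound added 1 hr before 700 uM copper sulfate induction and a 20 hr ambient-temperature incubation.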
* hit, by the source's call; ? = inconclusive; nt = no result given; [ ] = remark or other dose. Unless noted, the call rests on the fitted dose curve; in most records, active means well fitted curve in the direction sought with a large enough effect; inconclusive means small, poorly fitted or top-dose-only effect, or another doubt; inactive means no such curve, though single readings can be large; an effect the other way counts as inactive or inconclusive. Potency means the concentration at half of the fitted maximal effect.

SMILES	PINK1 modulator	VP16 counter	Epigenetic derep	ClpP mod	Sfp PPTase inh	RORg inh
O=C(CSc1ccc2ccccc2c1)Nc1nc2ccccc2[nH]1	2%	?	0%	-1%	17%	11µM*
Cc1cccc(NC(=O)CCSc2nc(C)cc(C)n2)c1	3%	-1%	-1%	-1%	-10%	-16%
O=C(NCCN1CCOCC1)c1cccs1	0%	-12%	0%	0%	4%	31%
CC(C)n1cc(/C=N\NC(=O)c2cc3c(ccc4ccccc43)o2)c2ccccc21	1%	-25%	-1%	1%	-2%	?
CN1CCCc2cc(/C=C/c3ccnc4ccccc34)ccc21	nt	nt	nt	0%	nt	nt
Cc1csc2nc(COc3ccc(NC(=O)C(C)C)cc3)cc(=O)n12	0%	nt	1%	-5%	nt	nt
COC(=O)C1=C(C)OC(N)=C(C#N)C1c1ccccc1F (stereo unspecified)	-8%[38.3 µM]	4%	-1%	0%	-1%	25%
CC(=O)N=c1c(C#N)cc2c(=O)n3cccc(C)c3nc2n1Cc1ccco1	12%	2%	4%	4%	-21%	-14%
COc1cccc(-c2nc(S(=O)(=O)c3ccccc3)c(N3CCC(C)CC3)o2)c1	0%	nt	5%	-13%	nt	nt
CCOC(=O)c1sc(N2C(=O)c3oc4ccc(C)cc4c(=O)c3C2c2ccccc2F)nc1C (stereo unspecified)	0%	nt	-1%	-5%	nt	nt
COCCN1CSC(=S)N(Cc2ccco2)C1	6%[38.3 µM]	-15%	0%	-5%	32µM*	?
COc1cc(OC)cc(-c2n[nH]c(=S)n2-c2ccc3c(c2)OCCO3)c1	1%	3%	-2%	nt	-22%	0.35µM*
C=CCNc1nc(N(c2ccccc2)c2ccccc2)nc(-n2ccnc2)n1	nt	-13%	0%	-8%	10%	11µM*
O=C(Nc1cccc(O)c1)C1CCCN1C(=O)OCc1ccccc1 (stereo unspecified)	-4%	nt	0%	28µM*	3%	21%[0.365 µM]
CNC(=O)c1ccc2nc(-c3ccccc3)c(-c3ccccc3)nc2c1	2%	nt	nt	5%	nt	nt
O=C(Nc1ccc(F)cc1)Nc1nnc(-c2ccncc2)s1	3%[38.3 µM]	6%	-1%	-7%	-14%	12%
COc1ccc(OC)c(/C=N/NC(=O)CCCC(=O)Nc2cccc(Br)c2)c1	0%[38.3 µM]	-7%	-2%	25µM*	-1%	16%
O=C(NCc1ccccn1)C1(C(F)(F)F)C/C(=C\Cc2ccccc2)CCCO1 (stereo unspecified)	nt	8%	nt	nt	56µM*	15%
O=C(Nc1cccc2ccccc12)N1CCc2ccccc2C1	-2%	23%	-1%	?	9%	?
CC(/C=N/n1c(-c2cccnc2)n[nH]c1=S)=C\c1ccco1	-1%	-8%	1%	-3%	-27%	-38%
COc1cc(C(=S)N2CCCC2)ccc1OS(=O)(=O)c1ccc(NC(C)=O)cc1	1%	7%	-2%	0%	1%	48%
O=C(Cc1ccccc1)Nc1nnc(-c2ccco2)o1	0%	10µM*	-1%	nt	-6%	2.8µM*
CCOC(=O)/C(=C\c1ccccc1)C(=O)c1cc(C(C)=O)c(Nc2ccccc2)s1	-2%[38.3 µM]	?	-4%	-1%	-7%	7.1µM*
O=C(c1ccc(N2CCCCC2)c([N+](=O)[O-])c1)N1CCOCC1	-5%	-5%	0%	-5%	12%	19%
COc1ccccc1CNC(=O)c1ccc2nc(N3CCCCC3)sc2c1	2%	nt	-7%	0%	nt	nt
SMILES	PINK1 modulator	VP16 counter	Epigenetic derep	ClpP mod	Sfp PPTase inh	RORg inh
CC(C)Cn1cc(C(=O)N2CCOCC2)c2c3ccccc3n(C)c2c1=O	17%[38.3 µM]	5%	-2%	16µM*	0%	0%
CCOc1ccc(S(=O)(=O)NCc2ccc(C)cc2)c2cccnc12	1%	2%	-2%	32µM*	3%	2%
COc1ccc(-c2cc3ncc(-c4ccccc4)c(N)n3n2)cc1	9%	7.9µM*	0%	nt	2%	?
Cc1cc(NC(=O)CCCS(=O)(=O)c2nc(-c3cccs3)cc(C(F)(F)F)n2)no1	-3%	0.89µM*	-2%	?	-20%	5.6µM*
O=C(CSc1nc(-c2cccs2)cc(C(F)(F)F)n1)NCc1ccccc1	11%[38.3 µM]	6%	-1%	35µM*	-11%	-31%
N/C(=N\OC(=O)c1ccc2c(c1)OCO2)c1ccncc1	0%	?	-2%	1%	-8%	10µM*
COc1cccc(NC(=O)CSc2nc(=O)n(Cc3ccco3)c3c2CCC3)c1	0%	nt	5%	-1%	nt	nt
CCC(CC)c1nnc(NC(=O)c2ccc3c(c2)OCO3)s1	1%	-28%	nt	nt	45µM*	?
COc1cccc(CNC(=O)C2=C(C)C(=O)OC23CCN(C(C)=O)CC3)c1OC	1%	nt	3%	0%	nt	nt
O=C(O)Cc1sc(Nc2ccc(F)cc2)nc1-c1cccs1	0%	-10%	-4%	nt	22µM*	?
FC(F)Oc1ccc(-c2c[n+]3c(n2-c2ccccc2)CCCCC3)cc1	1%	-1%	-1%	-2%	13%	9%
N=c1n(CCN2CCCCC2)c2ccccc2n1CC(=O)c1ccc(Cl)c(Cl)c1	-2%	-9%	-5%	nt	35µM*	24%
Cc1ccc(-c2cc(C(=O)OCC(=O)N(C)C3CCS(=O)(=O)C3)c3ccccc3n2)o1 (stereo unspecified)	0%	-7%	0%	nt	20µM*	14%
N#Cc1cc(C#N)c(SCC(=O)N2CC(=O)Nc3ccccc32)nc1N	18%	nt	nt	-9%	nt	nt
COc1cc(/C=N/NC(=S)NCCN2CCOCC2)cc(OC)c1OC	-1%	?	0%	-3%	?	?
O=C(/C=C/c1ccco1)N1CCN(S(=O)(=O)/C=C/c2ccccc2)CC1	0%	-20%	-6%	1%	18µM*	22%
O=C(Cn1ncn2c(cc3sccc32)c1=O)NCCc1ccccc1	1%	nt	1%	-1%	nt	nt
CCCCCC(=O)N/N=C/c1ccc(N(C)C)cc1	0%	?	1%	28µM*	-4%	31%

Assay outcomes deposited in PubChem BioAssay by National Center for Advancing Translational Sciences (NCATS).
